UCHL1 inh = inhibitors of human UCHL1 deubiquitinase; 0.2% of 47,000 active; P09936; purified UCHL1, Ub-rhodamine cleavage fluorescence; inhibition, % at 20 µM
USP7 block = human USP7 deubiquitinase inhibition; inhibition, % at 20 µM; AID 1645854; 0.3% of 47,000 active; purified USP7, Ub-rhodamine cleavage fluorescence
USP8 inh = human USP8 deubiquitinase inhibition. 4.2% of 47,000 active. P40818. purified USP8, Ub-rhodamine cleavage fluorescence, 30 min. inhibition, % at 20 µM
USP10 block = human USP10 deubiquitinase inhibition | 1.1% of 47,000 active | purified USP10, Ub-rhodamine fluorescence, 60 min | AID 1645856 | inhibition, % at 20 µM | Q14694
Active calls of the source: *; · = no result given. The list is not random: actives were taken first. Their share in the collection is about 5%. No stated cut-off is given here; in the data, active means inhibition above about 30%; inactive means the rest.

SMILES	UCHL1 inh	USP7 block	USP8 inh	USP10 block
CC(NC(=O)c1ccccc1)c1nc2ccccc2n1CC(=O)Nc1ccc(C#N)cc1 (stereo unspecified)	3	18	78*	41*
CCCn1cnc2cc(-c3noc(CNC(=O)c4cccs4)n3)ccc21	0	6	33*	-2
COc1cccc(NC(=O)CN2C(=O)C3CCCN3C(=O)c3ccc(F)cc32)c1 (stereo unspecified)	-6	-1	0	0
O=[N+]([O-])c1ccc2nc3c(c(-c4ccccc4)c2c1)CNCC3	0	-132	82*	-3
COc1cccc(N2CCN(C(=O)CCNS(=O)(=O)c3ccc4c(c3)CCC(=O)N4)CC2)c1	3	-1	10	0
COc1ccc(-n2c(=O)c3ccc(C(=O)NCCc4ccccc4)cc3n(CC(=O)NCCC3=CCCCC3)c2=O)cc1	1	17	8	55*
CC(=O)c1ccc(NC(=O)C(NS(=O)(=O)c2ccc3c(c2)CCN3C(C)=O)C(C)C)cc1 (stereo unspecified)	1	0	5	1
CC(C)CC(=O)N1C[C@H]2C[C@H]3[C@](C1)(CN(Cc1cccnc1)S3(=O)=O)O2	-1	0	-45	-1
Cc1ccc(C)c(NC(=O)CCc2c(C)nn(-c3cc(N(C)C)ncn3)c2C)c1	0	2	-32	4
COc1ccc(NC(=O)Cn2c(=O)n(-c3ccc(CC(=O)NCc4ccco4)cc3)c(=O)c3ccccc32)cc1Cl	20	0	75*	61*
Cc1ccc(CC2CCCN(S(=O)(=O)C3CCCC3)C2)cn1 (stereo unspecified)	2	·	-1	0
CC(=O)O[C@@H](C/C=C(\C)C(=O)O)[C@@H](C)[C@H]1C[C@H](OC(C)=O)[C@@]2(C)C3=CC[C@H]4C(C)(C)[C@H](OC(C)=O)CC[C@]4(C)C3=CC[C@]12C	57*	93*	92*	95*
COc1ccc(C2/C(=C(\O)c3ccccc3)C(=O)C(=O)N2c2cccc(C(F)(F)F)c2)cc1 (stereo unspecified)	-5	4	-87	30*
COc1ccc(CNC(=O)CN2C(=O)C3CCCC3=Nc3ccccc32)cc1 (stereo unspecified)	6	7	83*	20
CCC(C)NC(=O)Cn1c(=O)n(-c2ccccc2)c(=O)c2ccc(C(=O)NCc3ccco3)cc21 (stereo unspecified)	4	-5	25	7
COc1ccc2c(c1)C[C@@H](c1cccnc1)N[C@H]2c1ccccn1	2	0	-10	-4
Fc1ccccc1N1CCN(c2nc3ccccc3[nH]2)CC1	-5	0	-11	1
Cc1ccc(C(=O)C(C)Sc2nnc(C)n2Cc2ccccc2)cc1 (stereo unspecified)	-1	-9	0	-2
O=C(NCc1ccco1)c1ccc(Cn2c(=O)c3sccc3n(Cc3cc(=O)n4ccccc4n3)c2=O)cc1	9	4	68*	13
CCOC(=O)C1CCN(Cc2cc(=O)oc3cc(O)c(O)cc23)CC1	76*	52*	91*	34*
CC(C)Cc1nc(C(N)=O)c2[nH]c(=O)n(CC3CCCO3)c2n1 (stereo unspecified)	2	4	1	1
Cc1cc(OCC(=O)Nc2cccc(C#N)c2)nc(N2CCCCCC2)n1	5	-33	5	10
O=C(CC(c1cccc(F)c1)n1cccc1)Nc1ccc2c(c1)OCO2 (stereo unspecified)	6	-1	45*	7
CN1CC(=O)N(C2CCCNC2)Cc2c(NCC3CC3)ncnc21 (stereo unspecified)	3	3	1	1
Oc1ccc(-c2nnc(Nc3ccc(Cl)c(Cl)c3)c3ccccc23)cc1	6	10	53*	21
SMILES	UCHL1 inh	USP7 block	USP8 inh	USP10 block
O=C(CN(Cc1ccccc1)S(=O)(=O)c1ccc(Cl)cc1)NCc1ccco1	3	-1	11	10
O=C(Cn1cc(C(=O)C(F)(F)F)c2ccccc21)N1CCc2ccccc21	2	10	68*	16
O=C(Nc1ccccc1)c1c(O)c2cnn(Cc3ccccc3)c2[nH]c1=O	0	5	57*	3
COc1cc2c(cc1OC)[C@H](C)N(CC1C(=O)O[C@@H]3C[C@@]4(C)CCC[C@H](C)C4=C[C@H]13)CC2 (stereo partly specified)	-14	-16	45*	-9
Cn1c(=O)c(C(=O)Nc2ccc(Br)cc2)nc2ccccc21	26	-13	77*	8
COc1ccc(N2CCN(c3ccc(Cl)cc3[N+](=O)[O-])CC2)cc1	3	2	33*	5
CN1c2ccc(F)cc2C(=O)NC12CCN(C(=O)NCc1ccc(F)cc1)CC2	2	-5	5	4
Cc1cccc(-n2cnc(C(=O)NCc3ccc(F)cc3)c2)n1	2	1	34*	4
COc1ccc(CC(=O)Nc2nc(-c3ccco3)c(-c3ccco3)s2)cc1	-94	-140	73*	-13
CC(NC(=O)c1ccccc1)c1nc2ccccc2n1CC(=O)Nc1ccc(OC(F)(F)F)cc1 (stereo unspecified)	4	9	33*	14
O=C(CSc1n[nH]c2nc3ccccc3n12)Nc1ccc2c(c1)OCO2	3	4	30*	10
Cc1ccc(OCc2nc3ccccc3n2C(C)c2ccccc2)cc1 (stereo unspecified)	8	-9	9	7
CC(=O)C1=C(O)[C@@]2(O)C(=O)c3c(c(C)c4ccc(C)c(O)c4c3O)C[C@H]2[C@@H](N)C1=O	53*	50*	-104	-3
CC(NC(=O)CSc1nnc2n(-c3ccccc3)c(=O)c3ccccc3n12)c1ccccc1 (stereo unspecified)	5	5	36*	3
COc1ccc(CC(=O)Nc2nc3c(s2)CCC3)cc1	3	-1	23	-1
COc1cc(OC)cc(-n2c(=O)c3sccc3n(CC(=O)Nc3ccc(C)cc3)c2=O)c1	2	7	2	16
O=C(NC1CC1)C1c2ccccc2C(=O)N(C2CCCC2)C12CCCCC2 (stereo unspecified)	-3	-3	-2	-4
COc1ccc(CNC(=O)CCc2nnc3n(Cc4ccccc4Cl)c(=O)c4ccccc4n23)cc1	9	7	38*	14
O=C(Cc1nnc(-c2ccc3ncccc3c2)o1)Nc1ccccc1	0	-4	-3	-6
COc1ccccc1CNC(=O)CCCn1c(=O)c2ccccc2n(CC(=O)N2CCN(c3ccccc3)CC2)c1=O	1	1	1	7
Cc1nc(-c2ccc3c(c2)nnn3CCN2CCOCC2)no1	0	4	3	-1
O=C(Oc1ccc(-c2csnn2)cc1)C1CC1	-2	-30	4	1
O=C(O)c1ccc(Cl)c(NC(=O)C2COc3ccccc3O2)c1 (stereo unspecified)	-5	58*	-2	-2
O=C(Nc1ccccc1F)c1cc(C2CC2)n2nccc2n1	4	3	3	0
CSCCC(NC(=O)c1ccccc1)c1nc2ccccc2n1CC(=O)Nc1ccccc1 (stereo unspecified)	2	11	46*	41*
Cc1ccccc1-c1nnc(-c2ccc(C(=O)NCc3ccccc3F)cc2)o1	3	5	10	8
COc1ccccc1CC(=O)N1CCN(c2cccc3[nH]ccc23)CC1	-1	-5	58*	-6
